HT1080 IDH1KD tx – kills HT-1080 cells with IDH1 knockdown. Potency, µM (series often up to 46.1 µM), actives largely listed as cytotoxic. 2% of 360,000 active. HT-1080 IDH1 knockdown viability, ATP luminescence, 48 h
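Assay cells: HT-1080 with IDH1 knockdown, 750 per well, RPMI/5% FBS. Exposure: 48 h at 37 °C following 2 h pre-incubation. Read: CellTiter-Glo luminescence; fitted concentration-response, curve class assigned.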
IL1B secr inh – inhibitors of inflammasome signaling (IL-1 beta secretion) | THP-1 LPS/ATP IL-1B secretion, AlphaLISA, 16 h; stronger effect = lower value | AID 743279 | activity change, % at 57.5 µM | 4.7% of 360,000 active; in the data active means activity change below about -50%; inconclusive means mostly about -30% to -49%
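Secreted IL-1B measured by AlphaLISA bead assay after 16 h compound exposure of THP-1 cells; compounds (final up to 57.5 uM) added 1 h before LPS (250 ng/mL) and ATP (1.25 mM) stimulation; lower signal means less secretion.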
HT1080-NT tox – kills 2HG-producing HT-1080-NT fibrosarcoma cells. HT-1080-NT fibrosarcoma viability, CellTiter-Glo ATP luminescence, 48 h. Potency, µM (titrated, usually from 46.1 µM), most hits filed as cytotoxic. 1.6% of 360,000 active. AID 686970;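 further: NT is the 2HG producing partner of a matched IDH1 knockdown line; nearly all actives have a fitted effect of over 55% in size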
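750 cells/well, RPMI + 5% FBS; 2 h settle, compound pin-transfer, 48 h at 37 degrees C. CellTiter-Glo 10 min RT, luminescence. Normalized to DMSO and media-only wells.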
DT40 TDP1 CPT – DT40-hTDP1 cell growth loss with CPT. chicken DT40 Tdp1-/-;hTDP1 cells + 20 nM CPT, ATP luminescence, 48 h. Potency, µM (highest dose often 46.2 µM), actives largely listed as inhibitors. 12% of 420,000 active; further: nearly all actives have a fitted effect of over 55% in size
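Chicken DT40 Tdp1-/- cells complemented with human TDP1, 400 cells/well, exposed to compounds plus 20 nM camptothecin for at least 48 h at 37 C; viability read as ATP content by CellTiter-Glo luminescence.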
ELG1 DNA repair – inhibitors of ELG1-dependent DNA repair in HEK293T cells | HEK293T ELG1-luciferase reporter, luminescence, 16 h; DNA damage induced by 5-fluorouridine | Potency, µM (doses to about 46.1 µM), hits mostly inhibitors | 2.3% of 330,000 active | AID 504467; further: nearly all actives have a fitted effect of over 55% in size
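5-Fluorouridine DNA damage + compound/DMSO, 2,000 cells/well, 16 h, 37 °C/5% CO2. ONE-Glo, 30 min RT, luminescence. Readout = decrease in reporter signal.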
DT40 TDP1 no CPT – qHTS for Inhibitors of human tyrosyl-DNA phosphodiesterase 1 (TDP1): qHTS in cells in absence of CPT | Potency, µM (doses to about 46.2 µM), hits mostly inhibitors | 15% of 420,000 active | DT40 Tdp1-/- hTDP1 cells, no CPT, ATP luminescence, 48 h; further: nearly all actives have a fitted effect of over 55% in size
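Compound effects on proliferation are scored in DT40 Tdp1-/-;hTDP1 cells in the absence of CPT. ATP levels (CellTiter-Glo luminescence) are recorded after a ≥48 hr, 37 °C incubation.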
Of the large screens only hits and unclear results are named; the others gave an inactive call. Shown are actives, neighbours in structure and some others; about 19% of the full set was active somewhere. Unless noted, the call rests on the fitted dose curve; in most records, active means well fitted curve in the direction sought with a large enough effect; inconclusive means small, poorly fitted or top-dose-only effect, or another doubt; inactive means no such curve, though single readings can be large; an effect the other way counts as inactive or inconclusive.

Cc1ccc(F)c(S(=O)(=O)NC(=O)C2(C)CCN2C(=O)c2sccc2C)c1 (stereo not drawn)	none (no result: ELG1 DNA repair)
O=C(CN1CCOCC1)Nc1nc(-c2ccccc2)cs1	DT40 TDP1 no CPT inconclusive
O=c1[nH]n(Cc2ccccc2)c(=O)c2ccccc12	HT1080 IDH1KD tx inconclusive, DT40 TDP1 CPT inconclusive, ELG1 DNA repair inconclusive, DT40 TDP1 no CPT 8.9µM
Cn1c(=O)n(Cc2ccc(Br)cc2)c2ccccc21	IL1B secr inh -108, HT1080-NT tox inconclusive, DT40 TDP1 CPT inconclusive, DT40 TDP1 no CPT inconclusive
NC(=O)C1CCN(c2oc(-c3ccc(F)cc3)nc2S(=O)(=O)c2ccccc2)CC1	DT40 TDP1 CPT inconclusive, ELG1 DNA repair inconclusive, DT40 TDP1 no CPT inconclusive
CC1CCN(C(=O)C2CCCN(c3ncnc4c3nc3n4CCCCC3)C2)CC1 (stereo not drawn)	DT40 TDP1 CPT inconclusive, DT40 TDP1 no CPT inconclusive
COc1ccc2nc(SCC(=O)C(C)(C)C)[nH]c2c1	ELG1 DNA repair inconclusive
CCCCC(=O)NNC(=O)c1c(O)c2ccccc2[nH]c1=O	DT40 TDP1 no CPT inconclusive
O=C(NCc1cccnc1)c1nn(-c2ccc(F)cc2)nc1CO	DT40 TDP1 no CPT inconclusive (no result: HT1080 IDH1KD tx, IL1B secr inh, HT1080-NT tox, ELG1 DNA repair)
O=C(Nc1ccc(N2CCCC2)c(Cl)c1)c1ccc2c(c1)OCCO2	IL1B secr inh -64, DT40 TDP1 CPT inconclusive, DT40 TDP1 no CPT 21µM (no result: ELG1 DNA repair)
CCc1ccccc1-n1c(SCC(=O)Nc2ccc(C)cc2)nc2n[nH]c(C)c2c1=N	DT40 TDP1 CPT 7.31µM, DT40 TDP1 no CPT 5.17µM (no result: HT1080 IDH1KD tx, IL1B secr inh, HT1080-NT tox, ELG1 DNA repair)
COc1ccc(-n2cc(-c3ccccc3)c3c(N4CC(C)OC(C)C4)ncnc32)cc1 (stereo not drawn)	HT1080 IDH1KD tx 23µM, HT1080-NT tox inconclusive, DT40 TDP1 CPT inconclusive, ELG1 DNA repair inconclusive, DT40 TDP1 no CPT 12µM
O=C1[C@H]2[C@@H](c3ccc(Cl)cc3)N3C(=O)N(c4cccc(F)c4)C(=O)[C@@]3(Cc3ccc(Cl)cc3)[C@H]2C(=O)N1C1CCCCC1	DT40 TDP1 CPT inconclusive, DT40 TDP1 no CPT 16µM
COC(=O)[C@@H]1CCCN1Cc1ccc2c(c1)CN(Cc1ccccc1C)CCO2	none (no result: HT1080 IDH1KD tx, IL1B secr inh, HT1080-NT tox, ELG1 DNA repair)
Cc1nc(NCCc2cnc[nH]2)c2oc3ccccc3c2n1	none
COCCN(C(=O)Nc1ccccc1OC)c1nc2ccccc2s1	DT40 TDP1 no CPT inconclusive
CC(Oc1ccc(Br)cc1)C(=O)NCC1(N2CCCCC2)CCCCC1 (stereo not drawn)	none
c1ccc2c(c1)ccn2-n1ccc2ccccc21	DT40 TDP1 no CPT 13µM (no result: HT1080 IDH1KD tx, IL1B secr inh, HT1080-NT tox, ELG1 DNA repair)
COc1c(CO)cc(CO)cc(CO)c1=O	none (no result: HT1080 IDH1KD tx, IL1B secr inh, HT1080-NT tox, ELG1 DNA repair)
CCCCCCc1cc2cc(S(=O)(=O)c3ccc(F)cc3)c(=O)oc2cc1O	HT1080 IDH1KD tx inconclusive, HT1080-NT tox inconclusive, DT40 TDP1 CPT 21µM, DT40 TDP1 no CPT inconclusive
CCOc1ccc(NC(=O)c2ccccc2SC)cc1	DT40 TDP1 CPT inconclusive, ELG1 DNA repair inconclusive, DT40 TDP1 no CPT inconclusive
Cc1cc(C)n(-c2cc(N3CCN(S(=O)(=O)c4ccc5ccccc5c4)CC3)ccc2[N+](=O)[O-])n1	DT40 TDP1 CPT inconclusive, DT40 TDP1 no CPT 9.2µM
COc1ccc(C2=NS(=O)(=O)N(C)C(C(=O)NC3CCCC3)=C2)cc1	DT40 TDP1 no CPT inconclusive
O=C(NC(=S)Nc1ccc(Cc2ccncc2)cc1)c1ccc(F)cc1	DT40 TDP1 CPT inconclusive, ELG1 DNA repair inconclusive, DT40 TDP1 no CPT 16µM

Source: PubChem BioAssay (National Center for Advancing Translational Sciences (NCATS))
